In ChEMBL document CHEMBL3988442, “University of Dundee, Small-Polar-MMV Screening Library” (2021):
In all, about 48,000 compounds went through this assay and about 13,000 (27%) showed an effect of 50% or more. The list shows a part of the results.

These compounds were tested on Wolbachia pipientis (assay: Anti-Wolbachia Cell-Based Screen). Conditions: 5 µM.
Type: functional
Set-up: scale not given: in the data most compounds retested in dose-response had high values

Compound | Percent Effect [%]
COCCOCC(=O)N(C)Cc1ccc(OCc2cccs2)cc1 | 0.8009
CN(C)C(=O)c1cc(NC(=O)N2CCCC(C(F)(F)F)C2)ccn1 (centres undefined) | -9.482
O=C(O)c1cc2c(nc1O)CC(c1cccs1)CC2=O (centres undefined) | 17.51
Cc1nnc(C(C)N2CCN(Cc3noc(C(C)(C)C)n3)CC2)o1 (centres undefined) | 6.078
CC(C)COC(C)C(=O)N1CCCCCC1 (centres undefined) | -3.624
Cn1cc(N2CCCC(Nc3ccc4c(c3)NC(=O)CC4)C2=O)cn1 (centres undefined) | -4.573
COCCCn1ccc(NC(=O)NCCc2cccnc2)n1 | -2.122
COc1ccc(CN(CC2CCCO2)C(=O)CN2CCOC2=O)cc1 (centres undefined) | 10.27
O=C(C1CCOc2ccccc2C1)N1Cc2cnn(CCO)c2C1 (centres undefined) | -2.46
CC(C)CCN1CCc2nc(N3CCOCC3)nc(NC(C)C)c2C1 | 0.8088
Cc1ccc(CN(C)C(=O)CN2CCOC(Cn3cncn3)C2)o1 (centres undefined) | -4.818
CCC(CO)N(Cc1ccsc1)CC1CC1 (centres undefined) | -8.901
O=C1CC[C@H]2CN(c3ncccc3F)CC[C@H]2N1CCc1ccccc1 | 4.939
O=C(CO)N1CCOC2(CCCN(c3ncc(F)cn3)C2)C1.O=C(O)C(F)(F)F (centres undefined) | 5.697
Cc1cnc(NCC(C)(C)N2CCOCC2)nc1 | -8.824
Cc1cc(SC(C)(C)C)ccc1NCC(=O)NC(N)=O | 1.645
Cc1noc(C)c1CCC(=O)N1CCCC(n2cccn2)C1 (centres undefined) | 112.2
COCc1cn(CC2CCN(Cc3c(C)[nH]c4ccccc34)CC2)nn1 | 121.8
CC(c1ccco1)N(C(=O)NCc1ccon1)C1CC1 (centres undefined) | 5.216
CCC(CNC(=O)OC)(OC)c1ccccc1 (centres undefined) | 1.829
O=C(NCc1ccc2c(c1)OCCO2)N1CCC(CO)CC1 | -3.134
Cc1cc(N2CCN(C3CCOCC3)CC(C(=O)N(C)C)C2)ncn1 (centres undefined) | 98.55
CC(C)Cc1nc(CS(=O)(=O)C(C)C(=O)N2CCOCC2)no1 (centres undefined) | 1.312
Cc1cnc(C(=O)N2CCCC(c3nccn3Cc3cscn3)C2)cn1 (centres undefined) | 3.931
N#Cc1cccc(CNCCC(=O)N2CCc3sccc3C2)c1 | -10.34
CC(NC(=O)c1cccs1)C(=O)NS(=O)(=O)c1cccc(C#N)c1 (centres undefined) | 3.018

Compound | Percent Effect [%]
COCCN1C[C@H]2CC[C@@H]1CN(Cc1cc(=O)c3cc(C)ccc3[nH]1)C2 | -2.085
O=C(CNC(=O)c1ccoc1)NCCOc1ccc2c(c1)CCC2 | 14.09
COC(=O)c1cccn1C1CCN(S(=O)(=O)c2ccccc2)CC1 | 89.91
CCn1ncnc1C(C)Nc1cc(C2CCNCC2)nc(C)n1 (centres undefined) | 90.92
Cc1ncccc1CNC(CCO)C1CCCCC1 (centres undefined) | 3.816
CNc1cccc(C2CCN(C(C)=O)CC2)n1 | 105.5
c1cnc(N2CCO[C@H]3[C@H](OCCN4CCOCC4)CC[C@@H]32)nc1 | 4.128
CCc1ccc(O)c(C(=O)N2CCCN(CC(=O)N(CC)CC)CC2)c1 | -4.449
Cc1nc(CN2C(=O)COC3(CCN(C(N)=O)CC3)C2C)cs1 (centres undefined) | 117.7
Cc1cnc(N2CC[C@@H]3O[C@@H](COCc4ccccn4)CC[C@@H]32)nc1.O=C(O)C(F)(F)F.O=C(O)C(F)(F)F | 7.451
O=C(CO)N1CCCC(c2cc(C(F)(F)F)[nH]n2)C1 (centres undefined) | 144.8
CCOc1ccc(NC(=O)c2cc3c([nH]c2=O)CCC3)cc1 | 108.3
CC(C)COc1cncc(N2CCCC(CC(N)=O)C2)n1 (centres undefined) | 119.8
O=C1CCCN1CCC1CCCCN1C(=O)c1ccc(SCCO)cc1 (centres undefined) | 10.34
O=C1CNc2ncnc(Nc3cnn(Cc4ccccc4F)c3)c2N1 | 112.6
CN1CCCc2cc(CNC(=O)c3ccncc3)ccc21 | 7.884
O=C(CN1C(=O)CCCc2sccc21)NC1CCc2nccn2C1 (centres undefined) | -8.511
O=C1O[C@@H]2CN(Cc3cccnc3)C[C@@H]2N1CCCN1CCOCC1 | 7.451
CN(C)CCNCC1COCc2c(-c3ccnn3C)nnn2C1 (centres undefined) | 97.42
CNC(=O)c1ncn2c1CN(CCC(C)C)S(=O)(=O)c1ccccc1-2 | 5.918
Cc1nc(CN2C(=O)COC3(CCN(CC4CC4)CC3)C2C)cs1.O=C(O)C(F)(F)F (centres undefined) | 98.79
CCc1nnc(NCc2cccc(OC)c2OC)o1 | 1.756
Cc1cc(N[C@H](CO)c2ccccc2)n2nc(C)cc2n1 | 1.495
COCCC1(C(=O)O)CCCN(Cc2ccccc2OCCO)C1 (centres undefined) | -7.98
COc1ccc2nc(C[C@@H]3C[C@@H](C(C)C)[C@H](CN)C=C3C)[nH]c2n1 | 16.51
NC(=O)C1CCN(c2cncc(-n3cccn3)n2)CC1 | 4.657

Compound | Percent Effect [%]
Cc1ncsc1C(=O)N1CCC(Nc2cccnn2)CC1 | -12.54
Cc1ccc(-c2ncc(C(=O)NCCNc3ncccn3)s2)c(C)c1 | -5.367
COc1cccc(S(=O)(=O)N2CCn3cnc(COCC4CC4)c3C2)c1 | -6.989
Cc1nn(C(C)C)c(C)c1NC(=O)c1ccncc1 | 7.79
COC(C)(C)c1noc(C2(C#N)CCCC2)n1 | -17.37
CCC(C)Oc1ccc(CNCCNC(C)=O)cc1Cl (centres undefined) | 110
O=C(NCc1cn2c(n1)CN(Cc1ccncc1)CC2)C1CCC1.O=C(O)C(F)(F)F.O=C(O)C(F)(F)F | -6.264
CCS(=O)(=O)N1C[C@@H]2COC[C@@H](Cc3nc(C)no3)[C@@H]2C1 | 1.999
CN(Cc1c(F)cccc1Cl)C(=O)c1cnn(CCN2CCOCC2)c1 | -8.866
CCCC(=O)NCCc1nc(N(C)C)ncc1-c1ccncc1 | 150.4
Cc1nc(CCNC(=O)NCc2ccc(N(C)C)nc2)cs1 | 2.776
Cc1cc(C(=O)N2CCn3cnc(COCC4CC4)c3C2)no1 | -11.47
CC(NC(=O)c1ccoc1)C(=O)N(C)Cc1cccc(C(F)(F)F)c1 (centres undefined) | 12.38
CC(C)CC(=O)N1CCN(C(=O)N(C)C)CC2(CC(=O)N(C)C2)C1 (centres undefined) | -13.83
CC(C)C(C(=O)N1CCCN(c2cccnn2)CC1)n1cncn1 (centres undefined) | 101.3
COCc1cc(CNc2cnn(CC(F)F)c2)ccc1OC | 109.5
COc1nn(C)c2c1CCCN(C(=O)c1c[nH]cn1)C2 | -44.84
CN1CCCc2cc(CNC(=O)c3cc[n+]([O-])cc3)ccc21 | 106.3
O=C1CN(Cc2ccc3ccccc3n2)CCN1C1CCCC1 | 128.2
O=C(NCCCn1ccnc1)C1COCC(=O)N1Cc1ccccc1 (centres undefined) | -1.911
CCNc1ncc(C(=O)NCCCc2ccncc2)cn1 | -5.909
Cc1nc(CNC(=O)Nc2ccc3c(c2)CCCC(=O)N3)sc1C | 3.802
CN(CC1CN(CCn2cc(C#N)cn2)CCO1)c1cccnn1 (centres undefined) | -17.7
N[C@H]1CN(C(=O)c2ccc(Cl)cc2O)C[C@@H]1C1CC1 | -2.238
Cc1occc1C(=O)N1CCC2(CCCN(CC3CC3)C2=O)C1 (centres undefined) | -3.086
CC1CN(CC(=O)Nc2cccnc2)CCN1c1nccs1 (centres undefined) | 0.898

Compound | Percent Effect [%]
O=C(c1ccc(Cl)cc1)N1CCn2c(nn(-c3ccncc3)c2=O)C1 | 118.8
CC(C)(C(=O)NCCCC(N)=O)c1cccc(Br)c1 | 6.793
CCC(=O)N1CCN(c2cc(N(C)C)cnn2)CC1 | 6.449
CC(C)(CO)CCCNC(=O)NC1(c2cccc(F)c2)CC1 | 104.1
OC(CN(Cc1ccccc1)Cc1ccncc1)c1ccco1 (centres undefined) | 6.092
CCC(C)N(Cc1cccnc1)Cc1ccc2c(c1)OCCO2 (centres undefined) | 9.848
Cc1occc1C(=O)N1CCC(C(O)c2ccc(Cl)cc2)CC1 (centres undefined) | -7.182
N#CC1COCCN1C(=O)c1ccc2[nH]ccc2c1 (centres undefined) | 142.7
O=C(CO)N1CC[C@@H](N2CCN(c3ccccc3F)CC2)[C@H](O)C1 | 5.557
Cc1ccc(F)c(S(=O)(=O)NCc2[nH]ncc2Br)c1 | -8.756
CC(C)CC(C)N(C)Cc1nnc(-c2ccco2)o1 (centres undefined) | 9.065
Cc1cccc(C2(CNC(=O)C(C)NC(N)=O)CCCC2)c1 (centres undefined) | -11.64
OCC1COCCN(c2ncccc2C(F)(F)F)C1 (centres undefined) | 17.46
O=C(CC1CCCO1)Nc1ccn(Cc2cccc3cccnc23)n1 (centres undefined) | -4.253
Cc1ncsc1-c1nnc(C2CCN(Cc3ccc(F)cc3)CC2)o1 | -4.23
Cc1cc(C(=O)N2CCN(C(=O)Cc3ccccn3)CC2)c(C)s1 | 2.124
Cc1nccc(CNC(=O)NCC(C)Oc2ccccc2F)n1 (centres undefined) | -7.985
CC(C)(C)c1cnc(CN2CCCS(=O)(=O)CC2)o1 | -0.7322
Cc1cc(C(F)(F)F)nn1C(C)C(=O)Nc1ccncc1 (centres undefined) | 11.57
Cc1noc(C)c1CNCC1COCc2c(-c3ccoc3)nnn2C1.O=C(O)C(F)(F)F (centres undefined) | -8.022
CO[C@H]1CN(Cc2ccc(F)c(F)c2)C[C@@]12CCCO2 | 125.7
CC1CN(C)CCN1C(=O)c1ccn(-c2ccc(F)cc2)n1 (centres undefined) | 101.7
CCOCCCn1c(NC(=O)c2cnc(C)s2)nc2ccccc21 | 27.94
Cc1cccc(NC2CCN(C(=O)Nc3cn[nH]c3)CC2)n1 | 110.2
CNc1nc(C2CCCCN2C(=O)COC)nc2c1CN(C)CC2 (centres undefined) | 112
N#Cc1ccsc1C(=O)N1CCCCC1Cn1cccn1 (centres undefined) | -3.499
